Rows were chosen to be rich in hits. Some 4.2% of all compounds tested hit in one or more screens of this group.
GDH-TPI inh – GDH-TPI coupling enzyme inhibitors, primary screen, artefact control for M. tuberculosis FBA inhibitor project, biochemical, absorbance, full deck | 360,000 tested, 1.2% active | AID 588335, 2011 | inhibition, % at 4.8 µM | GDH-TPI coupled enzyme counterscreen, NADH absorbance;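 further: 0% = DMSO wells and 100% = wells lacking the enzyme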
CCHF vOTU inh-1 – CCHFV vOTU protease inhibitors, primary screen, biochemical, Pep-AMC substrate, fluorescence. Crimean-Congo hemorrhagic fever virus L polyprotein viral ovarian tumor (vOTU) protease …. 370,000 tested, 0.55% active. inhibition, % at 11.5 µM; further: 0% = vehicle wells with enzyme and 100% = no enzyme wells
Mtb FBA inh – Mtb FBA enzyme inhibitors, primary screen, biochemical, fluorescence, strain H37Rv. Fructose-bisphosphate aldolase (Mycobacterium tuberculosis (strain ATCC 25618 / H37Rv)), …. purified M. tuberculosis FBA, fluorescence read-out. inhibition, % at 1 µM. 360,000 tested, 2.3% active; in the data active means inhibition above about 27%;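 further: 0% = vehicle and 100% = reference inhibitor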
RecA splice inh – Mtb RecA intein splicing inhibitors, primary screen, biochemical, fluorescence, HTS | Protein RecA (Mycobacterium tuberculosis (strain ATCC 25618 / H37Rv)), P9WHJ3 | cell-free RecA intein splicing | inhibition, % (no concentration beside the values) | 290,000 tested, 0.75% active; in the data active means inhibition above about 30%;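 further: 0% = vehicle wells and 100% = reference inhibitor control wells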
Target sequence (P9WHJ3 whole entry, looked up, canonical isoform): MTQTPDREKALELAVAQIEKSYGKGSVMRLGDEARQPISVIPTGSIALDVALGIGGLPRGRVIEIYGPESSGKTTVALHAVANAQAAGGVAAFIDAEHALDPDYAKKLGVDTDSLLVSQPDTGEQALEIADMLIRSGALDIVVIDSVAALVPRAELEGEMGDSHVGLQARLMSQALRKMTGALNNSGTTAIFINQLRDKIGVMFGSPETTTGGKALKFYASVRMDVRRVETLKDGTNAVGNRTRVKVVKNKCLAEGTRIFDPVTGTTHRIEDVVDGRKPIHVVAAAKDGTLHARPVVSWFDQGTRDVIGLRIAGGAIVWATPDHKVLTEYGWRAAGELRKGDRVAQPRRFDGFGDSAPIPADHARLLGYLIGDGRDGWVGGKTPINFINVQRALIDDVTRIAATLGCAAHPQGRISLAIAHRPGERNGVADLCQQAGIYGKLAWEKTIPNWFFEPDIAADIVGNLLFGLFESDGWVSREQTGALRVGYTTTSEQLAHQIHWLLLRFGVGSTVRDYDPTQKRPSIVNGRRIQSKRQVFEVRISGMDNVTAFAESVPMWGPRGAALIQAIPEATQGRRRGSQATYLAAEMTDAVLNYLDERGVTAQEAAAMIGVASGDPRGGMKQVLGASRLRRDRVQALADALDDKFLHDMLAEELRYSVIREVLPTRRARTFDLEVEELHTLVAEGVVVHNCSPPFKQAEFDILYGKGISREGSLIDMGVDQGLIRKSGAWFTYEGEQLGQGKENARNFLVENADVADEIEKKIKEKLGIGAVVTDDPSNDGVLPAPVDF
CCHF vOTU inh-2 – CCHFV vOTU protease inhibitors, confirmation, biochemical, Pep-AMC substrate, fluorescence. inhibition, % at 11.5 µM. Recombinant CCHFV vOTU. 1,900 tested, 17% active. AID 686976, 2013. shares compounds with CCHF vOTU inh-1
Starred values were filed as active, the others as inactive; nt = no result shown. Unless noted, no stated cut-off is given here; in the data, active means inhibition above about 30%; inactive means the rest.

SMILES | GDH-TPI inh | CCHF vOTU inh-1 | Mtb FBA inh | RecA splice inh | CCHF vOTU inh-2
CC(C)C[C@@H](CN1CCC[C@@H]1CN1C(=S)NC[C@@H]1Cc1ccccc1)N1C[C@H](Cc2ccc(O)cc2)N(CC2CCCCC2)C1=S | nt | 30* | -3 | nt | -12
CCOC(=O)[C@]12CCC=C1N(Cc1ccc(Cl)cc1Cl)C(=O)[C@H](CC(=O)NCc1ccc(C)o1)C2 | nt | 34* | nt | nt | -11
CCc1ccc(C(=O)NNC(=O)c2cccc(S(=O)(=O)N3CCN(C)CC3)c2)cc1 | -9 | -1 | -1 | nt | nt
Cc1ccc(S(=O)(=O)N2CCOCC2)cc1C(=O)OCC(=O)NCc1ccccc1 | -10 | -2 | -5 | 0 | nt
CCN(CC)C(=O)C1=C(C)N(Cc2ccc(OC)cc2)C(=O)C(CC(=O)NCCc2ccccn2)C1 (stereo not given) | -17 | -2 | 1 | nt | nt
O=C1NC[C@H](Cc2ccc(O)cc2)N(C[C@@H]2CCCN2C[C@H](Cc2ccc(O)cc2)N2C[C@H](Cc3ccccc3)N(CCc3ccccc3)C(=O)C2=O)C1=O | nt | 34* | nt | nt | -19
O=C(NC1CCc2ccccc21)c1cc(COc2ccc(F)cc2F)on1 (stereo not given) | 0 | 35* | -5 | 2 | -16
CCc1noc(C)c1C(=O)N(C)CC(=O)Nc1ccccc1C(F)(F)F | -2 | 36* | 4 | 2 | -1
COc1ccccc1CNC(=O)COC(=O)C1CCN(c2ccc(C(F)(F)F)cn2)CC1 | 4 | 44* | 1 | 8 | -10
CCOC(=O)/C=C1\CN(Cc2cc(OC)c(OC)c(OC)c2)S(=O)(=O)c2ccc(C(F)(F)F)cc21 | 4 | 33* | 1 | -1 | 3
CCC(COC)Oc1cc(NCc2ccccc2)c2ncn(C(C)C)c2c1 (stereo not given) | 5 | 70* | 3 | nt | 69*
C/C(=N\NC(=O)CCn1nnc2ccccc21)c1ccco1 | 27 | -1 | 2 | 2 | nt
Cc1cccc(-c2onc3ccc(C(=O)/C=C/N(C)C)cc23)c1 | 16 | 33* | 1 | 4 | -16
O=C(NC1CCN(Cc2ccc(F)cc2)CC1)c1ccccc1 | 0 | -4 | 2 | 13 | nt
CCOC(=O)c1[nH]c2ccc(F)cc2c1NC(=O)c1cc(OC)c(OC)c(OC)c1 | -2 | 8 | 5 | -2 | nt
BrC(=C\c1ccccc1)/C=N/N1CCN(Cc2ccccc2)CC1 | 9 | 18 | -3 | 5 | nt
O=C1OC(c2cccs2)=N/C1=C\c1ccc(-c2ccccc2Cl)o1 | 20 | 32* | -4 | 3 | 0
[O-][n+]1onc2c1CCC(=N/O)/C2=N\Nc1ccccc1 | nt | nt | nt | 13 | nt
O=C1COc2ccc(N3C(=O)C=CC3=O)cc2N1 | nt | nt | nt | 6 | nt
O=C(O)COc1ccccc1/C=N/NC(=O)Cc1csc(Nc2cccc(C(F)(F)F)c2)n1 | 8 | 32* | -5 | 9 | -2
CCCCCCC(=O)NC1CCCCN(Cc2ccc(Cl)cc2)C1=O (stereo not given) | nt | 5 | nt | nt | nt
CCOC(=O)[C@@]12CCCC3=C1N(CCC3)C(=O)[C@H]2CC(=O)NCCCOC | nt | -1 | nt | nt | nt
Cn1ccc2c(N(Cc3ccccc3)Cc3ccccc3)cc3c(c21)C1CCC3O1 (stereo not given) | nt | 44* | 11 | nt | -21
CC(=O)Nc1ccc(Nc2nc(C)c([N+](=O)[O-])c(N(C)c3ccccc3)n2)cc1 | 13 | 0 | -4 | 4 | nt
Cn1nc(C(C)(C)C)cc1NC(=O)C1(C)CCN1C(=O)CC(c1ccccc1)c1ccccc1 (stereo not given) | 12 | 33* | 2 | nt | -11
SMILES | GDH-TPI inh | CCHF vOTU inh-1 | Mtb FBA inh | RecA splice inh | CCHF vOTU inh-2
O=C(NCc1cccs1)C(=O)NCC(c1ccco1)N1CCN(c2ccccc2)CC1 (stereo not given) | -1 | 31* | 3 | 1 | -5
CC1(C)Cc2[nH]c(=O)c(C#N)cc2CS1 | 9 | -2 | 11 | -2 | nt
O=C(CCn1cnnn1)N1CCCC(Nc2ccc(F)cc2)C1 (stereo not given) | 1 | -8 | 4 | 0 | nt
O=C1C(Cl)=C(NCCN2CCOCC2)C(=O)c2ccccc21 | 3 | 43* | -2 | 16 | 62*
Oc1cc(NCCN2CCOCC2)cc2cccnc12 | 22 | 99* | 1 | nt | 46*
CCOc1ccc(CCN2C(=S)N([C@@H](Cc3ccccc3)CN3CCCC3CN3C(=S)NC[C@@H]3Cc3ccccc3)C[C@@H]2Cc2ccc(O)cc2)cc1 (stereo not given in full) | nt | 30* | nt | nt | -5
O=C(c1cccn2c(=O)c3ccccc3nc12)N1CCC2(CC1)OCCO2 | 7 | -49 | 20 | -41 | nt
COc1ccc(C(=O)/C=C/c2ccc(OCc3ccccc3)cc2)cc1CSCC(=O)O | 40* | 36* | 0 | 21 | 3
CCOc1ccc(OCCC(=O)OCC(=O)NC(C)c2ccccc2)cc1 (stereo not given) | 2 | 12 | -1 | -2 | nt
Cc1ccc(S(=O)(=O)/N=C(/Nc2nc(C)cs2)c2ccccc2)cc1 | 17 | 38* | 0 | nt | -9
COC(=O)C1CN(Cc2ccc(OC)cc2)CCS(=O)(=O)N1Cc1cn(Cc2ccc(OC)cc2)nn1 (stereo not given) | nt | -5 | nt | nt | nt
O=C1C=C(N2CC2)c2ccccc2C1=O | -1 | 105* | -3 | nt | 92*
Cc1cc(OCC(=O)NCc2ccncc2)c2c3c(c(=O)oc2c1)CCC3 | 2 | -12 | 26 | -1 | nt
Cc1cc(C)c(CNC(=O)c2cc(C3CC3)nc3c2cnn3C(C)C)c(=O)[nH]1 | 8 | 4 | 7 | nt | nt
Nc1ccc2nc(-c3ccc(-c4nc5ccc(N)cc5[nH]4)cc3)[nH]c2c1 | nt | 36* | nt | -18 | -9
CCCCN(CCCC)S(=O)(=O)c1ccc(NC(=O)c2ccc([N+](=O)[O-])cc2Cl)cc1 | -3 | 30* | 1 | 0 | -8
COCCNC(=O)Cn1cc(/C=C(\C#N)C(=O)NC2CC2)c2ccccc21 | 18 | -3 | 1 | -2 | nt
NC(=O)C1CCN(C2=C(NS(=O)(=O)c3ccc(Br)cc3)C(=O)c3ccccc3C2=O)CC1 | 14 | 39* | 5 | 6 | -2
CCN1CCN(c2cc(C)c3cc(NC(=O)CCC(=O)Nc4ccc(OC)cc4OC)ccc3n2)CC1 | 14 | -11 | 23 | -2 | nt
CCCCCCCCN1C(=O)[C@H](CC(=O)NCc2cccs2)C[C@@]2(C(=O)OCC)CCCC=C12 | nt | 31* | nt | nt | 14
CCOc1ccc(-n2c(SCC(=O)Nc3ccc4cn[nH]c4c3)nnc2-c2ccc(C(C)(C)C)cc2)cc1 | nt | 11 | nt | nt | nt
CC(C)CC(=O)C1=C(O)C(=O)N(Cc2ccccc2)C1c1ccccc1 (stereo not given) | -1 | 3 | 0 | -2 | nt
CCOc1ccc(NC(=NCc2ccc3c(c2)OCO3)SC2CC(=O)N(c3ccc(C(=O)O)cc3)C2=O)cc1 (stereo not given) | 7 | 30* | -1 | -1 | 7
COc1ccc(-c2ccc(SCC(=O)NC3CCCCC3)nn2)cc1 | -14 | -3 | -3 | 1 | nt

From PubChem BioAssay
